Compound activity: PubChem BioAssay, The Scripps Research Institute Molecular Screening Center
Shown are actives, neighbours in structure and some others; about 1.1% of the full set was active somewhere.
MOR-DOR inv ag-1: mu-delta opioid heterodimer inverse agonism. P35372+P41143. cell-based MOR-DOR heterodimer luminescence. inhibition, % at 9.3 µM. actives 0.21% (n = 340,000). AID 504357; in the data active = inhibition above about 22%, passing the limit was not always enough;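 also: 0% = cells with DMSO and 100% = wells without cells with DMSO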
HTR5A ag: counter-screen for OPRM1-OPRD1 agonists: human HTR5A agonism; activation, % at 9.3 µM; HTR5A agonist assay, luminescence, cell-based; P47898; actives 0.61% (n = 340,000); in the data active = activation mostly above about 9.5%, no sharp cut-off; inactive = mostly below about 7.6%;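 also: 0% = cells with vehicle only and 100% = reference agonist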
Target sequence (P47898 whole entry, looked up): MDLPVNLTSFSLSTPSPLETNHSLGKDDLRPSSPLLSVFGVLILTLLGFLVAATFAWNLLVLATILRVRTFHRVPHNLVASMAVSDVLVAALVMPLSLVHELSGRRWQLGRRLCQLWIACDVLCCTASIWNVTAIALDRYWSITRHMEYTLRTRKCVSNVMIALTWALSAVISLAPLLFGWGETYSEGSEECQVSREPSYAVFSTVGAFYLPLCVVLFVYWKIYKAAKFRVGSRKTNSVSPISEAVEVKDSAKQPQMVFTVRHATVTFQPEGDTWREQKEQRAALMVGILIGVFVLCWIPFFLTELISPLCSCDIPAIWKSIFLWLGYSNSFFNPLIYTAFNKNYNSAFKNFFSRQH
MOR-DOR ag-1: OPRM1-OPRD1 heterodimerization agonism | activation, % at 9.3 µM | cells, luminescence | actives 0.3% (n = 340,000) | AID 504326 | P35372+P41143;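 also: 0% = vehicle-treated cells and 100% = reference agonist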
HTR5A inv ctr: counter-screen for OPRM1-OPRD1 inverse agonists: human HTR5A inverse agonism; P47898; HTR5A cell line, luminescence; inhibition, % at 9.3 µM; actives 0.083% (n = 340,000); AID 504634; in the data active = inhibition mostly above about 23%, no sharp cut-off; inactive = mostly below about 18%;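 also: 0% = cells with DMSO and 100% = no-cell wells with DMSO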
MOR-DOR inv ag-2: counter-screen for HTR5A inverse agonists: OPRM1-OPRD1 heterodimerization inverse agonism | U2OS counter-screen cells, complementation luminescence | inhibition, % at 9.3 µM | shares compounds with HTR5A inv ctr | 190 tested, under 10 active; call rule not given here;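 also: 0% = cells with DMSO and 100% = wells without cells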
HTR5A inv conf: confirmation of human HTR5A inverse agonists; shares compounds with HTR5A inv ctr; HTR5A-expressing cells, inverse agonism, luminescence; inhibition, % at 9.3 µM; 190 tested, under 10 active; call rule not given here;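 also: 0% = cells with DMSO and 100% = no cells with DMSO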
MOR-DOR ag-2: counter-screen for HTR5A agonists: OPRM1-OPRD1 heterodimerization agonism | shares compounds with HTR5A ag | AID 504913 | actives 13% (n = 800) | U2OS counter-screen cells, complementation luminescence, 3 h | activation, % at 9.3 µM
HTR5A ag conf: HTR5A (human) agonism, confirmation; shares compounds with HTR5A ag; HTR5A agonist cell assay, luminescence; activation, % at 9.3 µM; actives 17% (n = 800); AID 504915; in the data active = activation above about 17%;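 also: 0% = cells with vehicle only and 100% = full reference agonist response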
Starred values were filed as active, the others as inactive; i = inactive; x = not tested or not shown. Rule as the data show it, unless noted: active = activation above about 18%; inactive = the rest.

SMILES	MOR-DOR inv ag-1	HTR5A ag	MOR-DOR ag-1	HTR5A inv ctr	MOR-DOR inv ag-2	HTR5A inv conf	others
O=C(COc1ccc(C(=S)N2CCC(Cc3ccccc3)CC2)cc1)N1CCOCC1	4.4	15.2*	-0.9	-43.4	x	x	MOR-DOR ag-2=5.4;HTR5A ag conf=3.4
NC(=O)c1ccccc1OCC(=O)c1ccc(Cl)cc1	4.5	3.1	-0.9	-8.4	x	x
COc1ccc(Cn2c(C)nc3oc4cc(OC)ccc4c(=O)c3c2=O)cc1	9.6	16.2*	-1.8	-19.5	x	x	MOR-DOR ag-2=327.2*;HTR5A ag conf=3.3
CC(=O)N1C2CCCCC2S[C@H]2CCCCC21 (some centres not stated)	21.2	0.2	-3.5	33.7*	-17.8	-19.3
CCOC(=O)C1(CCCc2ccccc2)CCN(C(=O)CCc2cnn(C)c2)CC1	-2.7	-2.1	0.4	4.3	x	x
O=C1C=C(O)c2cccc3cccc1c23	12.8	-1.0	-2.7	3.6	x	x
Cc1ccc(C(=O)NCC(=O)Nc2ncccc2C)s1	14.7	0.5	-3.0	-4.5	x	x
OCCNc1nc(-c2ccccc2)nc2c1oc1ccccc12	2.5	2.8	-0.5	-24.8	x	x
COc1cc(/C=C2/SC(=S)N(c3c(C)n(C)n(-c4ccccc4)c3=O)C2=O)ccc1O	32.7	-12.3	-6.9	27.6*	-4.3	5.7
CC(C)(C)OC(=O)NCCc1nnc(SCC(N)=O)o1	14.3	-5.0	-2.9	48.8*	-18.5	3.9
CC1CC(C)(C)NC(=S)N1CCC(=O)N1CCc2ccccc2C1 (configuration not stated)	-7.3	15.5*	1.6	-33.2	x	x	MOR-DOR ag-2=2.0;HTR5A ag conf=-2.1
O=C1CCC[C@@H]2C[C@@]3(C[C@@H]4CCN1[C@H]24)Nc1cc(Cl)ccc1NC3=NC1CCCCC1	-2.5	3.5	0.5	-17.1	x	x
COc1cccc(C(C(=O)NC(C)(C)C)N(C(=O)CCC(=O)Nc2cc(C)on2)C(C)C)c1OC (configuration not stated)	15.1	-2.4	-2.8	12.7	x	x
N=C1C=CC(=C(c2ccc(N)cc2)c2ccc(N)cc2)C=C1	-3.9	-8.0	0.8	31.4*	-82.6	-0.6
COc1ccc(/C=C(/NC(=O)c2ccc(OC)cc2)C(=O)NCCc2c[nH]c3ccccc23)cc1	17.1	-1.4	-2.9	3.8	x	x
Cc1cc(C)nc(N/N=C/c2cc(Br)ccc2O)n1	-11.0	-11.3	2.0	32.5*	22.6	2.7
N/C(=N\OC(=O)CCN1C(=O)c2ccccc2C1=O)c1ccccn1	3.2	2.3	-0.7	47.1*	i	-14.1
CCCCn1cnc2c(oc3nc4c(cc32)CCCC4)c1=O	10.1	-4.7	-2.0	9.5	x	x
COc1ccc(-n2c(C)cc(/C=C3\C(=O)NN(c4ccccc4)C3=O)c2C)cc1	-4.2	1.1	0.8	6.9	x	x
O=C(NCCCO)C(=O)NCC1OCCCN1S(=O)(=O)c1cccs1 (configuration not stated)	3.6	17.0*	-0.9	-43.6	x	x	MOR-DOR ag-2=-0.1;HTR5A ag conf=-1.8
Brc1ccc(-c2nnc(-c3ccccc3Br)o2)cc1	-16.1	7.5	2.8	39.6*	-49.1	-7.2
N#CC1=C(N)Oc2c(ccc3cccnc23)C1c1ccccc1 (configuration not stated)	14.3	-12.1	-2.7	33.1*	-6.9	4.6
O=S(=O)(c1ccccc1Br)N1CCN(c2ncccn2)CC1	-0.1	6.9	0.0	-20.4	x	x
CC(C(=O)OCC(=O)N1CCN(c2ccccc2)CC1)N1C(=O)c2ccccc2C1=O (configuration not stated)	24.6	18.6*	-6.2	-47.4	x	x	MOR-DOR ag-2=2.8;HTR5A ag conf=0.9
Cc1ccc(NC(=O)C/C(N)=N/OC(=O)c2ccccc2)cc1	-48.5	15.3*	9.2	-21.1	x	x	MOR-DOR ag-2=5.8;HTR5A ag conf=1.7
SMILES	MOR-DOR inv ag-1	HTR5A ag	MOR-DOR ag-1	HTR5A inv ctr	MOR-DOR inv ag-2	HTR5A inv conf	others
CC(=O)c1ccc(N(CC(=O)NCC2CCCO2)C(=O)CCC(=O)Nc2cc(C)on2)cc1 (configuration not stated)	-11.2	14.4*	1.8	-25.8	x	x	MOR-DOR ag-2=3.4;HTR5A ag conf=0.4
CCc1nc(C(N)=O)c2[nH]c(=O)n(-c3ccccc3F)c2n1	5.4	4.5	-1.1	22.1	x	x
O=C1NC(=O)C2(CCCC2)N1	10.4	-0.7	-2.1	2.8	x	x
COc1ccc(CNC(=O)[C@]2(C)CCC[C@@]3(C)C4CC[C@@]5(C)C[C@]4(CCC32)CC5=O)cc1 (some centres not stated)	-0.4	1.0	0.1	-3.6	x	x
Cc1cccc(N2CCN(S(=O)(=O)c3ccc4c(c3)NC(=O)C(C)S4)CC2)c1C (configuration not stated)	-9.6	-0.6	1.9	2.3	x	x
COc1ccc(S(=O)(=O)O/N=C2\CCSc3ccc(C)cc32)cc1	-21.4	-1.8	4.7	-6.6	x	x
Cc1ccc(-n2c(CNC(=O)c3cccs3)nnc2SCC(=O)NO)cc1	-1.6	-3.9	0.3	11.2	x	x
CNC(=S)N(CCCN(C)C)Cc1cc2cc3c(cc2[nH]c1=O)OCCO3	-3.8	1.2	0.8	-3.4	x	x
NNc1nc(Nc2ccccc2)nc(N2CCCCC2)n1	-20.9	-9.4	3.6	34.5*	-23.6	-156.8
O=C(c1ccc(Br)o1)N1CCN(CCc2ccncc2)CC1	10.6	-0.5	-2.4	1.9	x	x
Cc1ccc(O)c(NC(=S)NC(=O)c2ccccc2Cl)c1	12.7	-7.6	-2.4	21.4*	3.7	-19.1
O=C1CCC[C@@H]2C[C@@]3(C[C@@H]4CCN1[C@H]24)Nc1cc([N+](=O)[O-])ccc1NC3=NC1CCCCC1	16.3	-2.3	-2.9	35.4*	-24.3	-12.9
COc1cc(C(=O)NCC(=O)N/N=C/c2cccnc2)cc(OC)c1OC	-3.1	2.8	0.4	-8.2	x	x
O=C(NCCc1c[nH]c2ccccc12)C(=O)NCC1OCCCN1S(=O)(=O)c1cccs1 (configuration not stated)	-1.7	30.9*	0.2	-73.0	x	x	MOR-DOR ag-2=0.9;HTR5A ag conf=-6.2
COC(=O)c1ccc(COC(=O)c2ccc(CS(=O)(=O)c3ccc(C)cc3)cc2)cc1	-12.0	-1.7	2.1	11.1	x	x
CCN(CC)c1ccc(/C=N/Nc2ccccc2)c(O)c1	-1.2	0.5	0.2	44.6*	-108.4	-20.9
O=C(COC(=O)c1cccnc1)c1ccc(Cl)cc1	16.5	1.4	-3.1	11.8	x	x
C=CCn1c(Cc2cccc3ccccc23)n[nH]c1=S	-4.0	-8.1	0.8	28.2*	2.4	2.1
Cc1n[nH]c(=S)n(NC(=O)CC(=O)Nn2c(=S)[nH]nc(C)c2=O)c1=O	-16.9	-23.6	3.1	65.2*	-84.6	16.1
